# Assay results published in the supplement of paper PMC7411054.
# Where a name gives a salt, the structure may show the parent alone.
# How the values were obtained:
# Conditions in all cases: treatment time: 24 h
# [1] = tested on: A549-ACTB-RAB5A; test: lowest phenotypically active concentration; higher = less potent
# Procedure, shortened: (§1)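 Fifteen reporter lines derived from A549, HepG2 and WPMY1 cells by gene editing, carrying BFP for segmentation plus GFP and RFP/FusionRed markers, were exposed to 0.3, 1, 3 or 9 µM for 24 h in four wells each and imaged live. Live-cell features from each well were normalised to solvent control wells. A well set counted as deviating when ≥3 of 4 wells lay beyond the 95th percentile of control Euclidean distances, and as reproducible when the median replicate Pearson correlation exceeded the 95th percentile of non-replicates. Phenotypic activity was assigned only when both criteria were met.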
# [2] = tested on: A549-CANX-COX4; test: as above
# Procedure, shortened: as §1
# [3] = tested on: A549-GM130-SQSTM1; test: as above
# Procedure, shortened: as §1
# [4] = tested on: A549-TP53BP1-CLTA; test: as above
# Procedure, shortened: as §1
# [5] = tested on: A549-TUBA1B-RELA; test: as above
# Procedure, shortened: as §1
# [6] = tested on: HepG2-TP53BP1-CLTA; test: as above
# Procedure, shortened: as §1
# [7] = tested on: A549-ACTB-RAB5A; test: phenotypically active (imaging signature differs from DMSO and reproducible) at any of 0.3-9 uM (binary (1 = active, 0 = inactive)); higher = active
# Procedure, shortened: as §1
# [8] = tested on: A549-CANX-COX4; test: as above
# Procedure, shortened: as §1
# [9] = tested on: A549-GM130-SQSTM1; test: as above
# Procedure, shortened: as §1
# [10] = tested on: A549-TP53BP1-CLTA; test: as above
# Procedure, shortened: as §1
# [11] = tested on: A549-TUBA1B-RELA; test: as above
# Procedure, shortened: as §1
# [12] = tested on: HepG2-ACTB-RAB5A; test: as above
# Procedure, shortened: as §1
# [13] = tested on: HepG2-CANX-COX4; test: as above
# Procedure, shortened: as §1
# [14] = tested on: HepG2-GM130-SQSTM1; test: as above
# Procedure, shortened: as §1
# [15] = tested on: HepG2-TP53BP1-CLTA; test: as above
# Procedure, shortened: as §1
# [16] = tested on: HepG2-TUBA1B-RELA; test: as above
# Procedure, shortened: as §1
# [17] = tested on: WPMY1-CANX-COX4; test: as above
# Procedure, shortened: as §1
# [18] = tested on: WPMY1-GM130-SQSTM1; test: as above
# Procedure, shortened: as §1
# [19] = tested on: WPMY1-TP53BP1-CLTA; test: as above
# Procedure, shortened: as §1
# [20] = tested on: WPMY1-TUBA1B-RELA; test: as above
# Procedure, shortened: as §1
Compound,lowest phenotypically active concentration [1],lowest phenotypically active concentration [2],lowest phenotypically active concentration [3],lowest phenotypically active concentration [4],lowest phenotypically active concentration [5],lowest phenotypically active concentration [6],phenotypically active [7],phenotypically active [8],phenotypically active [9],phenotypically active [10],phenotypically active [11],phenotypically active [12],phenotypically active [13],phenotypically active [14],phenotypically active [15],phenotypically active [16],phenotypically active [17],phenotypically active [18],phenotypically active [19],phenotypically active [20]
CC1=C(C(=O)Nc2cc3cn[nH]c3cc2F)C(c2ccc(C(F)(F)F)cc2)CC(=O)N1 (stereo not given),≤ 0.3 µM,1 µM,1 µM,≤ 0.3 µM,≤ 0.3 µM,≤ 0.3 µM,1 (active),1 (active),1 (active),1 (active),1 (active),1 (active),1 (active),1 (active),1 (active),1 (active),1 (active),1 (active),1 (active),1 (active)
CCc1cc(-c2n[nH]c(C)c2-c2ccc3c(c2)OCCO3)c(O)cc1O,3 µM,3 µM,3 µM,3 µM,3 µM,3 µM,1 (active),1 (active),1 (active),1 (active),1 (active),1 (active),1 (active),1 (active),1 (active),1 (active),1 (active),1 (active),1 (active),1 (active)
COc1ccc(N(C)c2nc(C)nc3ccccc23)cc1 [MPC 6827 hydrochloride],≤ 0.3 µM,≤ 0.3 µM,≤ 0.3 µM,1 µM,≤ 0.3 µM,≤ 0.3 µM,1 (active),1 (active),1 (active),1 (active),1 (active),1 (active),1 (active),1 (active),1 (active),1 (active),1 (active),1 (active),1 (active),1 (active)
CC1(C)CC(=O)C2=C(C1)NC(=S)NC2c1cccc(O)c1 (stereo not given) [Dimethylenastron],1 µM,3 µM,1 µM,3 µM,1 µM,1 µM,1 (active),1 (active),1 (active),1 (active),1 (active),1 (active),1 (active),1 (active),1 (active),1 (active),1 (active),1 (active),1 (active),1 (active)
CC[C@@H](N)CNc1ccnc(-c2cc(-c3cnn(C)c3)ccc2O)n1,1 µM,3 µM,1 µM,1 µM,1 µM,1 µM,1 (active),1 (active),1 (active),1 (active),1 (active),1 (active),1 (active),1 (active),1 (active),1 (active),1 (active),1 (active),1 (active),1 (active)
N#Cc1c(C2CCNCC2)cc(-c2c(O)cccc2OCC2CC2)nc1N,9 µM,9 µM,9 µM,9 µM,9 µM,9 µM,1 (active),1 (active),1 (active),1 (active),1 (active),1 (active),1 (active),1 (active),1 (active),1 (active),1 (active),1 (active),1 (active),1 (active)
CC(C)n1nc(-c2cc3cc(O)ccc3[nH]2)c2c(N)ncnc21,1 µM,1 µM,1 µM,1 µM,1 µM,3 µM,1 (active),1 (active),1 (active),1 (active),1 (active),1 (active),1 (active),1 (active),1 (active),1 (active),1 (active),1 (active),1 (active),1 (active)
O=C1Nc2ccc(F)cc2C1=C1Nc2ccccc2C1=NO [5'-Fluoroindirubinoxime],1 µM,1 µM,1 µM,1 µM,1 µM,1 µM,1 (active),1 (active),1 (active),1 (active),1 (active),1 (active),1 (active),1 (active),1 (active),1 (active),1 (active),1 (active),1 (active),1 (active)
Cc1cc(Nc2nc(N[C@@H](C)c3ncc(F)cn3)ncc2Cl)n[nH]1,3 µM,3 µM,3 µM,3 µM,1 µM,≤ 0.3 µM,1 (active),1 (active),1 (active),1 (active),1 (active),1 (active),1 (active),1 (active),1 (active),1 (active),1 (active),1 (active),1 (active),1 (active)
CON(C)C(=O)N1N=C(c2cc(F)ccc2F)S[C@@]1(CCCN)c1ccccc1 [ARRY 520 trifluoroacetate],≤ 0.3 µM,≤ 0.3 µM,≤ 0.3 µM,≤ 0.3 µM,≤ 0.3 µM,≤ 0.3 µM,1 (active),1 (active),1 (active),1 (active),1 (active),1 (active),1 (active),1 (active),1 (active),1 (active),1 (active),1 (active),1 (active),1 (active)
CC(C)(N)c1cc(C(=O)N[C@@H]2CCc3ccc(OC4=C5CCC(=O)N=C5NC=C4)cc3C2)cc(C(F)(F)F)c1 [ML 786 dihydrochloride],1 µM,1 µM,1 µM,3 µM,1 µM,≤ 0.3 µM,1 (active),1 (active),1 (active),1 (active),1 (active),1 (active),1 (active),1 (active),1 (active),1 (active),1 (active),1 (active),1 (active),1 (active)
COc1ccccc1-c1c[nH]c2ncc(-c3cncc(C(=O)N(C)C)c3)cc12,≤ 0.3 µM,1 µM,≤ 0.3 µM,≤ 0.3 µM,≤ 0.3 µM,≤ 0.3 µM,1 (active),1 (active),1 (active),1 (active),1 (active),1 (active),1 (active),1 (active),1 (active),1 (active),1 (active),1 (active),1 (active),1 (active)
CNC(=O)Nc1ccc(-c2nc(N3CC4CCC(C3)O4)c3cnn(C4CCC5(CC4)OCCO5)c3n2)cc1,≤ 0.3 µM,≤ 0.3 µM,≤ 0.3 µM,≤ 0.3 µM,≤ 0.3 µM,≤ 0.3 µM,1 (active),1 (active),1 (active),1 (active),1 (active),1 (active),1 (active),1 (active),1 (active),1 (active),1 (active),1 (active),1 (active),1 (active)
CCOC(=O)Nc1cc(-c2ccc(C)c(NS(C)(=O)=O)c2)nn2c(C)nnc12 [Bromosporine],≤ 0.3 µM,1 µM,1 µM,1 µM,1 µM,1 µM,1 (active),1 (active),1 (active),1 (active),1 (active),1 (active),1 (active),1 (active),1 (active),1 (active),1 (active),1 (active),1 (active),1 (active)
C=C1CN(Cc2ccc(C(=O)Nc3ccccc3N)cc2)C(=O)c2ccccc21,≤ 0.3 µM,≤ 0.3 µM,≤ 0.3 µM,≤ 0.3 µM,1 µM,1 µM,1 (active),1 (active),1 (active),1 (active),1 (active),1 (active),1 (active),1 (active),1 (active),1 (active),1 (active),1 (active),1 (active),1 (active)
COc1cc2nc(-c3cc(F)ccc3O)nc(N[C@@H]3CNC[C@H]3C(C)(C)O)c2cc1OC,3 µM,9 µM,9 µM,9 µM,9 µM,1 µM,1 (active),1 (active),1 (active),1 (active),1 (active),1 (active),1 (active),1 (active),1 (active),1 (active),1 (active),1 (active),1 (active),1 (active)
OC[C@H]1O[C@@H](n2cnc3c(NCc4ccco4)ncnc32)[C@H](O)[C@@H]1O [Kinetin riboside],1 µM,3 µM,3 µM,3 µM,3 µM,3 µM,1 (active),1 (active),1 (active),1 (active),1 (active),1 (active),1 (active),1 (active),1 (active),1 (active),1 (active),1 (active),1 (active),1 (active)
Cc1cc(Nc2cc(N3CCN(C)CC3)nc(Sc3ccc(NC(=O)C4CC4)cc3)n2)[nH]n1,≤ 0.3 µM,≤ 0.3 µM,≤ 0.3 µM,≤ 0.3 µM,≤ 0.3 µM,≤ 0.3 µM,1 (active),1 (active),1 (active),1 (active),1 (active),1 (active),1 (active),1 (active),1 (active),1 (active),1 (active),1 (active),1 (active),1 (active)
COc1cc(N2CCOCC2)ccc1Nc1ncc(Cl)c(Nc2ccccc2NS(C)(=O)=O)n1,3 µM,3 µM,3 µM,3 µM,3 µM,3 µM,1 (active),1 (active),1 (active),1 (active),1 (active),1 (active),1 (active),1 (active),1 (active),1 (active),1 (active),1 (active),1 (active),1 (active)
Cc1ccc(NC(=O)CCCCCC(=O)Nc2ccccc2N)cc1,1 µM,3 µM,1 µM,3 µM,3 µM,3 µM,1 (active),1 (active),1 (active),1 (active),1 (active),1 (active),1 (active),1 (active),1 (active),1 (active),1 (active),1 (active),1 (active),1 (active)
Nc1nc(Cl)nc2c1ncn2[C@@H]1O[C@H](CO)[C@@H](O)[C@@H]1F [clofarabine],1 µM,≤ 0.3 µM,1 µM,1 µM,1 µM,≤ 0.3 µM,1 (active),1 (active),1 (active),1 (active),1 (active),1 (active),1 (active),1 (active),1 (active),1 (active),1 (active),1 (active),1 (active),1 (active)
O=C(CCCCCN1C(=O)c2cccc3cccc(c23)C1=O)NO [Scriptaid],≤ 0.3 µM,1 µM,≤ 0.3 µM,1 µM,≤ 0.3 µM,≤ 0.3 µM,1 (active),1 (active),1 (active),1 (active),1 (active),1 (active),1 (active),1 (active),1 (active),1 (active),1 (active),1 (active),1 (active),1 (active)
